From article PMC4552634, “A New Set of Chemical Starting Points with Plasmodium falciparum Transmission-Blocking Potential for Antimalarial Drug Discovery” (PLoS ONE, 2015)
The whole screen tested about 13,000 compounds, of which about 3,200 (25%) showed an effect of 50% or more. This is one part of the list.

The compounds below were run on P. falciparum stage V gametocytes. Settings: 48 h, 5 µM; inhibitor.
Set-up: BacTiter-Glo ATP luminescence viability of purified stage V gametocytes in 384-well plates, per cent inhibition versus DMSO

Compound | % Inhibition
COc1cc(Nc2ncc3c(C)nc(-c4cc5ccccc5[nH]4)n3n2)cc(OC)c1OC [TCMDC-138905] | 5.084%
O=C(NC1CCC(N2CCN(c3cccc4[nH]ccc34)CC2)CC1)c1cc2cccnc2[nH]1 (centres unmarked) [TCMDC-134216] | -40.15%
O=C(N[C@H]1CCN(Cc2ccc(OC3CCN(Cc4ccccc4)CC3)c(Cl)c2)C1)c1ccc(Cl)c(Cl)c1 [TCMDC-140277] | 30.17%
Fc1cc(Cl)ccc1Nc1ccnc2cc(I)ccc12 [TCMDC-138376] | -32.49%
COc1ccc(-c2ccc(CNCc3ccc(F)cc3)cc2)cc1S(=O)(=O)NCCN1CCCC1 [TCMDC-132282] | 111.7%
COc1ccc(Cc2cnc3nc(N)nc(N)c3c2C)cc1 [TCMDC-137704] | 42.37%
COc1cc2c(c(Cl)c1OC)CCN(C(=O)C(F)(F)F)CC2c1ccccc1 (stereo not drawn) [TCMDC-132071] | 93.25%
COc1ccc(NC(=O)N2CCCN(CCCCCNC(=O)/C=C/c3ccc(Cl)cc3)CC2)cc1Cl [TCMDC-136103] | -49.97%
O=C(Nc1cccc(CN2CCCN(CC3CCCCC3)CC2)c1)c1cc2ccccc2s1 [TCMDC-141863] | -96.88%
O=C(NC1CCN(c2ccnc3cc(Cl)ccc23)C1)c1ccc(F)cc1F (stereo not drawn) [TCMDC-133659] | 10.53%
CCCNCc1ccc(-c2ccc(CN(CCOC)C(=O)Cc3cccnc3)cc2)nc1 [TCMDC-141528] | 108.8%
Cc1cccc2[nH]c(-c3ccc(-c4cccc(NC(=O)C(C)CN(C)C)c4)cc3)nc12 (centres unmarked) [TCMDC-137103] | -53.92%
Oc1ccc2[nH]c(-c3cccc(F)c3)nc2c1CN1CCC(N2CCCC2)CC1 [TCMDC-136357] | -60.35%
CC(Cc1ccc(OCCCCOc2ccccc2)cc1)NCCc1ccc(Oc2ccccc2)cc1 (centres unmarked) [TCMDC-140021] | 88.65%
CO/N=C(\C)c1ccc2c(c1)CCN(CCC1CCC(NC(=O)/C=C/c3ccc(F)cc3)CC1)CC2 (centres unmarked) [TCMDC-139922] | -74.19%
O=C(NCc1ccc2c(c1)OCO2)c1nn(CCN2CCC(N3CCCC3)CC2)cc1-c1ccc(Cl)c(Cl)c1 [TCMDC-141908] | -16.74%
COc1ccc2ccccc2c1CNCC1CCN(CC2CCCCC2)CC1 [TCMDC-141412] | -44.03%
N#Cc1ccc(N[C@@H](CC2CCCCC2)C(=O)N[C@@H]2CCCc3ccccc32)c2ccccc12 [TCMDC-136633] | 13.98%
COc1cccc(CNC(=O)c2cccc(-c3ccc(CN4CCC(N5CCCC5)CC4)cc3)n2)c1 [TCMDC-134416] | 30.7%
CCCCN(C(=O)c1ccccc1Cl)c1nnc(-c2ccccc2C)s1 [TCMDC-125120] | -1.012%
CCCNC(=O)c1cncc(-c2ccc(CNC3Cc4ccccc4C3)cc2)c1 [TCMDC-134242] | -9.717%
O=C(NC1CCC(CN2CCC(c3c[nH]c4ccccc34)CC2)CC1)c1ccc(-c2ccccc2[N+](=O)[O-])o1 (stereo not drawn) [TCMDC-140295] | -19.57%
Cc1cccc(NC(=O)NCc2ccccc2)n1 [TCMDC-123843] | 1.75%

Compound | % Inhibition
O=C(Nc1ccc(Oc2ccc(OC(F)(F)F)cc2)cc1)c1ccco1 [TCMDC-124049] | 6.868%
O=S(=O)(c1c(Cl)cc(Cl)cc1Cl)N1CCCCC(c2ccc(Cl)cc2)=N1 [TCMDC-134526] | -3.325%
O=S(=O)(NCCN1CCCC1)c1ccc(-c2cccc(CNCc3ccsc3)c2)s1 [TCMDC-132274] | 102.4%
CS(=O)(=O)NCCCNCc1cccc(-c2ccc(-c3nc4ccccc4[nH]3)s2)c1.O=C(O)C(F)(F)F [TCMDC-133088] | 4.156%
C=CCn1cc(C2CCN(CCCCNC(=O)c3sc(-c4ccc(C(F)(F)F)cc4)nc3CO)CC2)c2cc(OC)ccc21 [TCMDC-138828] | 92.56%
O=C(Cc1ccccc1)NC(c1ccco1)c1cc(Cl)c2cccnc2c1O (stereo not drawn) [TCMDC-125561] | -24.24%
CN(c1cc(NC(=O)c2cccs2)ccn1)C1CCN(Cc2cccc(F)c2)CC1 [TCMDC-135010] | 5.779%
O=C(NC1CCN(Cc2ccc(F)cc2)CC1)c1ccc(-c2cccc(C(F)(F)F)c2)s1 [TCMDC-134358] | -14.39%
CNC(=O)Cc1ccc(C(=O)Nc2cccc(-c3ccc(-c4nc5cccc(C)c5[nH]4)s3)c2)cc1 [TCMDC-137076] | -37.06%
COc1ccc(C2CC(c3ccccc3O)=NN2C(=O)c2ccco2)cc1OC (centres unmarked) [TCMDC-125347] | -56.68%
CC(CN1CCN(C)CC1)C(=O)Nc1ccc(-c2ccc(-c3nc4ccccc4[nH]3)cc2)cc1 (stereo not drawn) [TCMDC-137148] | 72.16%
COc1ccc(-c2ccc(S(=O)(=O)Nc3cc4c(cc3OC(C)C)CCNCC4)cc2)cc1 [TCMDC-141481] | 37.39%
O=C(C=Cc1cccs1)N(CCCn1ccnc1)c1nc2ccc(F)cc2s1 [TCMDC-124928] | 96.26%
CCOc1ccc2nc(C)cc(NN=Cc3cccc(F)c3)c2c1 [TCMDC-142093] | 73.55%
O=C(N[C@@H](Cc1ccccc1)C(=O)NC1CCCc2ccccc21)c1ccc(O)c(-c2cccc(C(F)(F)F)c2)c1 (some centres unmarked) [TCMDC-140820] | 23.49%
Cc1ccc(-c2nc3ccccc3o2)cc1NCc1cc(Cc2ccccc2)ccc1O [TCMDC-125705] | -21.71%
COc1ccc2c(CNCCCCCCNCc3c(OC)ccc4cc(OC)ccc34)c(OC)ccc2c1 [TCMDC-137300] | 117.1%
Clc1cc(Br)ccc1-c1ccc(CNCC2CCNCC2)o1 [TCMDC-124617] | 29.69%
FC(F)(F)c1cc(CNCCCNc2nc3ccncc3[nH]2)ccc1Cl [TCMDC-140508] | -5.854%
O=C(Nc1cccc(-c2ccc(-c3nc4ccc(F)cc4[nH]3)cc2)c1)Nc1ccc(Cl)c(Cl)c1 [TCMDC-133280] | -66.79%
Cc1cnc(N2CCN(CC3CCN(C)CC3)CC2)nc1Oc1ccc(-n2ccnc2)cc1 [TCMDC-132782] | 41.72%
O=C(NCCCc1ccccc1)c1csc(C2CCCN(C(=O)c3ccc(O)c(-c4cccc5ccccc45)c3)C2)n1 (stereo not drawn) [TCMDC-140154] | -33.08%
O=C(/C=C/c1ccc(Cl)c(Cl)c1)NCCCCCN1CCC(NC(=O)c2ccc3ccccc3c2)CC1 [TCMDC-135869] | -22.99%

Compound | % Inhibition
OC(c1cccc(OCc2ccccc2)c1)C1CN(CCc2ccccc2)CCC1(O)c1ccccc1 (stereo not drawn) [TCMDC-131997] | 1.971%
O=C(/C=C/c1ccc(Cl)c(Cl)c1)NC1CCC(N2CCC(c3c[nH]c4ccc(O)cc34)CC2)CC1 (centres unmarked) [TCMDC-139812] | 98.54%
O=C(NC1CCC(N2CCC(O)(c3ccc(F)cc3)CC2)CC1)c1cc2ccccc2[nH]1 (centres unmarked) [TCMDC-132887] | 9.268%
CC1CN(Cc2ccc(-c3ccc(-c4nc5cc(F)ccc5[nH]4)cc3)cc2)CC(C)O1.O=C(O)C(F)(F)F (stereo not drawn) [TCMDC-133831] | -15.75%
CCNc1cc(C(=O)N[C@@H](Cc2ccccc2)[C@H](O)CNC2(C)CCCCC2)cc(N2CCCCS2(=O)=O)c1 [TCMDC-134703] | 93.77%
O=C(Nc1cccc(CN2CCCN(Cc3ccc4c(c3)OCO4)CC2)c1)c1ccc(Cl)c(Cl)c1 [TCMDC-141820] | -97.11%
Cc1ccc(NC(=O)c2ccnc(N3CCN(c4ccncc4)CC3)c2)cc1F [TCMDC-135102] | 18.96%
CN1CCN(CCCN(C(=O)Nc2cc(C(F)(F)F)cc(C(F)(F)F)c2)c2ccccc2Cc2ccccc2)CC1 [TCMDC-136454] | -18.83%
COc1ccc(OC)c(NC(=O)C2c3ccccc3C(=O)N(CC(C)C)C2c2cccs2)c1 (centres unmarked) [TCMDC-124759] | 26.61%
Cc1cc(O)c(CN(C)Cc2ccc3c(c2)OCCO3)cc1C(C)C [TCMDC-124884] | 16.52%
Cc1ccc2cc(NC(=O)CCCCCCCON3C(N)=NC(N)=NC34CCCCC4)ccc2n1 [TCMDC-140377] | 0.7997%
O=C(Nc1ccc(S(=O)(=O)NCCCN2CCOCC2)cc1)c1cc(-c2ccccc2)n[nH]1 [TCMDC-125046] | -31.32%
Cc1ccc2nc3ccccc3c(NCCN3CCN(C)CC3)c2c1 [TCMDC-138018] | 95.43%
CN(C)Cc1ccc2nc(-c3cccc(Cc4cc(Cl)ccc4OCc4ccc(Cl)cc4F)n3)[nH]c2c1 [TCMDC-136892] | 34.33%
COc1ccc(-c2cnc3ccc(NCc4ccc(S(N)(=O)=O)cc4)nn23)cn1 [TCMDC-136688] | 73.26%
O=[N+]([O-])c1cccc(CNC2CCN(Cc3ccc(C(F)(F)F)cc3)CC2)c1 [TCMDC-141204] | -3.032%
O=[N+]([O-])c1ccc(N2CCCN(C(=S)Nc3ccc(F)cc3Br)CC2)nc1 [TCMDC-124054] | 81.59%
CCOC(=O)c1c(CN(CC)CC)n(-c2ccccc2)c2cc(Br)c(O)cc12 [TCMDC-125679] | -14.42%
CN(C)Cc1ccc(-c2cccc(NC(=O)c3ccc(Cl)cc3)c2)cc1 [TCMDC-132632] | 4.982%
CN1CCN(c2cc(NC(=O)c3ccc(-c4ccc(C#N)cc4)cc3)ccc2Cl)CC1 [TCMDC-138670] | -41.42%
CCc1cn(C)c2c(N3CCCC3=O)cc(C(=O)N[C@@H](Cc3ccccc3)[C@H](O)CNC3CCCCC3)cc12 [TCMDC-135198] | 56.93%
CCOc1ccc(N(CC)S(=O)(=O)c2cc(Br)cc3c2N(C(=O)C2CC2)CC3)cc1 [TCMDC-125469] | 14.82%
